Test results reported in PubChem BioAssay (NCATS).
Results filed as inconclusive are left out. Active and inactive are the calls of the source. Calls come from the whole dose curve; as a rule, active = well fitted inhibition curve with a large enough effect; inconclusive = small, poorly fitted or top-dose-only effect; inactive = flat fitted curve, though single readings scatter.

Tests used:
Assay in all cases: qHTS profiling for inhibitors of Plasmodium falciparum proliferation (AID 504749); note: nearly all actives have a fitted effect of over 60% in size
Conditions in all cases: P. falciparum in erythrocytes, SYBR Green DNA, 72 h; series mostly up to 28.7 µM
CP265 = tested on: CP265
Procedure, shortened: (§1)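 Three-day growth assay of blood-stage parasites in erythrocytes (0.3% parasitemia, 2.5% hematocrit) at 37 C, 5% CO2, quantified by SYBR Green DNA staining after overnight detergent lysis.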

CP266 = tested on: CP266
Procedure, shortened: as §1

CP286 = tested on: CP286
Procedure, shortened: as §1

CP315 = tested on: CP315
Procedure, shortened: as §1

CP335 = tested on: CP335
Procedure, shortened: as §1

DFO2036 = tested on: DFO2036
Procedure, shortened: as §1

Dd2 = tested on: Dd2
Procedure, shortened: as §1

ECU = tested on: ECU
Procedure, shortened: as §1

CP268 = tested on: CP268
Procedure, shortened: as §1

CP269 = tested on: CP269
Procedure, shortened: as §1

CP291 = tested on: CP291
Procedure, shortened: as §1

CP297 = tested on: CP297
Procedure, shortened: as §1

CP305 = tested on: CP305
Procedure, shortened: as §1

CP325 = tested on: CP325
Procedure, shortened: as §1

CP329 = tested on: CP329
Procedure, shortened: as §1

DIV14 = tested on: DIV14
Procedure, shortened: as §1

DIV17 = tested on: DIV17
Procedure, shortened: as §1

DIV30 = tested on: DIV30
Procedure, shortened: as §1

FAB9 = tested on: FAB9
Procedure, shortened: as §1

GB4 = tested on: GB4
Procedure, shortened: as §1

Measured: Potency
Potency is the fitted concentration of half-maximal effect.

CCCCCCCCCCCC(CC1OC(=O)C1CCCCCC)OC(=O)C(CC(C)C)NC=O (stereo unspecified)
active: CP265 631 nM | CP286 1000 nM | CP335 675 nM | DFO2036 501 nM | Dd2 794 nM | ECU 398 nM
inactive: CP266 | CP315

COc1cccc2c1C(=O)c1c(O)c3c(c(O)c1C2=O)C[C@@](O)(C(=O)CO)C[C@@H]3O[C@H]1C[C@H](N)[C@H](OC2CCCCO2)[C@H](C)O1 (stereo partly specified)
active: CP265 8910 nM | CP266 7570 nM | CP268 8490 nM | CP269 5360 nM | CP286 2000 nM | CP291 6750 nM | CP297 6750 nM | CP305 6010 nM | CP315 16900 nM | CP325 7570 nM | CP329 6750 nM | CP335 3010 nM | DFO2036 3550 nM | DIV14 3790 nM | DIV17 2390 nM | DIV30 6750 nM | Dd2 2000 nM | ECU 2000 nM | FAB9 12600 nM | GB4 4780 nM

Nc1nc2c(c(=O)[nH]1)N(C=O)[C@H](CNc1ccc(C(=O)N[C@@H](CCC(=O)O)C(=O)O)cc1)CN2
inactive: CP265 | CP266 | CP268 | CP269 | CP286 | CP297 | CP305 | CP315 | CP325 | CP329 | CP335 | DFO2036 | DIV14 | DIV17 | DIV30 | Dd2 | ECU | FAB9 | GB4

COc1ccc2c(c1OC)C(=O)OC2[C@H]1c2c(cc3c(c2OC)OCO3)CCN1C (stereo partly specified)
inactive: CP265 | CP266 | CP268 | CP269 | CP286 | CP291 | CP297 | CP305 | CP315 | CP325 | CP329 | CP335 | DFO2036 | DIV14 | DIV17 | DIV30 | Dd2 | ECU | FAB9 | GB4

COc1ccc([C@@H]2CNC(=O)C2)cc1OC1CCCC1
inactive: CP265 | CP266 | CP268 | CP269 | CP286 | CP291 | CP297 | CP305 | CP315 | CP325 | CP329 | CP335 | DFO2036 | DIV14 | DIV17 | DIV30 | Dd2 | ECU | FAB9 | GB4

OCC(O)C(O)C(O)CO (stereo unspecified)
inactive: CP265 | CP266 | CP268 | CP269 | CP286 | CP291 | CP297 | CP305 | CP315 | CP325 | CP329 | CP335 | DFO2036 | DIV14 | DIV17 | DIV30 | Dd2 | ECU | FAB9 | GB4

CCC(C(=O)O)C1CCC(C)C(C(C)C(O)C(C)C(=O)C(CC)C2OC3(C=CC(O)[C@@]4(CC[C@](C)(C5CC[C@@](O)(CC)C(C)O5)O4)O3)C(C)CC2C)O1 (stereo partly specified)
active: CP265 1260 nM | CP266 1350 nM | CP268 1070 nM | CP269 675 nM | CP286 794 nM | CP291 675 nM | CP297 757 nM | CP305 675 nM | CP315 478 nM | CP325 849 nM | CP329 601 nM | CP335 379 nM | DFO2036 794 nM | DIV17 601 nM | DIV30 478 nM | Dd2 891 nM | ECU 1580 nM | FAB9 2240 nM | GB4 536 nM
